Experimental data as given in PubChem BioAssay (EPA / NIEHS).
Several values for one entry are separate records, joined by “and”; a condition that tells them apart may be missing. Equal values may be shown once. Results filed as inconclusive are left out. Activity calls are given as the source filed them. How the source made its calls, unless noted: active means hit-call score of the fitted dose curve at least 0.9, where 1 is the maximum; inactive means score below 0.9.

Tests used:
[1] = read-out: Monocyte Chemoattractant Protein-1 (MCP1), CCL2 (gene 6347); test: BSK_SAg_MCP1: BioMAP Diversity Plus: SAg Assay for Monocyte Chemoattractant Protein-1 (MCP1) Biomarker Activity (AID 2283090); conditions: primary human HUVEC with PBMC; actives raise or lower the signal
How it was run: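 MCP-1 levels in the endothelial–PBMC SAg co-culture were quantified by ELISA at 24 h post-dosing; both increases and decreases versus DMSO scored. Cytotoxicity monitored by SRB total protein in parallel cultures.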

[2] = read-out: E-selectin (Homo sapiens) (UniProt P16581); test: BSK_SAg_Eselectin: BioMAP Diversity Plus: SAg Assay for Eselectin Biomarker Activity (AID 2283091); conditions: primary human HUVEC with PBMC; actives raise or lower the signal
How it was run: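 E-selectin ELISA readout at 24 h post-dosing in human umbilical vein endothelial cell/PBMC co-culture; gain or loss of signal fitted relative to DMSO baseline.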

[3] = read-out: Monokine induced gamma interferon (MIG), CXCL9 (gene 4283); test: BSK_SAg_MIG: BioMAP Diversity Plus: SAg Assay for Monokine induced gamma interferon (MIG) Biomarker Activity (AID 2283092); conditions: primary human HUVEC with PBMC; actives raise or lower the signal
How it was run: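 Values reflect bidirectional fitting of ELISA-measured MIG against DMSO vehicle, taken 24 h after dosing of a co-culture of human umbilical vein endothelial cells and peripheral blood mononuclear cells.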

[4] = BSK_SAg_PBMCCytotoxicity: PBMC Cytotoxicity Assessment in the BioMAP Diversity Plus: SAg Assay (AID 2283093); conditions: primary human HUVEC with PBMC;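 further: PBMC viability measured as Alamar Blue reduction fluorescence at 546/580 nm; fitted both ways against DMSO so a hit may be loss or gain of signal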;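 on AC50: PBMC superantigen activated with SEB plus TSST-1 one hour after compound addition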
How it was run: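 Compound added to 75,000 PBMC/well for 1 h; SEB and TSST-1 then added at 20 ng/mL final each; 90 h incubation; Alamar Blue 6 h; read 546/580 nm ex/em. Activity fitted bidirectionally relative to DMSO baseline.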

[5] = read-out: Interleukin-8 (IL8), CXCL8 (gene 3576); test: BSK_SAg_IL8: BioMAP Diversity Plus: SAg Assay for Interleukin-8 (IL8) Biomarker Activity (AID 2283094); conditions: primary human HUVEC with PBMC; actives raise or lower the signal
How it was run: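 Human umbilical vein endothelial cells co-cultured with PBMC, stimulated with superantigen; IL-8 measured by ELISA 24 h after chemical dosing. Bidirectional fitting versus DMSO; SRB staining in parallel cultures tracks cytotoxicity.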

[6] = BSK_SAg_Proliferation: Cell Proliferation Assessment in the BioMAP Diversity Plus: SAg Assay (AID 2283095); conditions: primary human HUVEC with PBMC
How it was run: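 Human umbilical vein endothelial cells co-cultured with PBMC; sulforhodamine B total-protein staining (0.1% SRB after 10% TCA fixation, absorbance 560 nm) at 96 h in sub-confluent culture. Fitted bidirectionally against DMSO.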

[7] = BSK_SAg_SRB: Viability Assessment in the BioMAP Diversity Plus: SAg Assay (AID 2283096); conditions: primary human HUVEC with PBMC;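 further: cells read one day after compound addition; hits may be either gain or loss of signal compared with DMSO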
How it was run: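 Total protein by sulforhodamine B staining, 24 h after dosing, in HUVEC–PBMC co-culture; DMSO-referenced bidirectional fitting.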

[8] = biological target: human CYP1A1, CYP1A1 (gene 1543) (UniProt P04798); test: NVS_ADME_hCYP1A1: NovaScreen (NVS) CYP450-related Enzyme Activity (ADME) Assay for human CYP1A1 (AID 2283100; active means hit-call score of the fitted dose curve at least 0.9, where 1 is the maximum)
human CYP1A1, CYP1A1 (gene 1543), sequence (P04798 whole entry, looked up): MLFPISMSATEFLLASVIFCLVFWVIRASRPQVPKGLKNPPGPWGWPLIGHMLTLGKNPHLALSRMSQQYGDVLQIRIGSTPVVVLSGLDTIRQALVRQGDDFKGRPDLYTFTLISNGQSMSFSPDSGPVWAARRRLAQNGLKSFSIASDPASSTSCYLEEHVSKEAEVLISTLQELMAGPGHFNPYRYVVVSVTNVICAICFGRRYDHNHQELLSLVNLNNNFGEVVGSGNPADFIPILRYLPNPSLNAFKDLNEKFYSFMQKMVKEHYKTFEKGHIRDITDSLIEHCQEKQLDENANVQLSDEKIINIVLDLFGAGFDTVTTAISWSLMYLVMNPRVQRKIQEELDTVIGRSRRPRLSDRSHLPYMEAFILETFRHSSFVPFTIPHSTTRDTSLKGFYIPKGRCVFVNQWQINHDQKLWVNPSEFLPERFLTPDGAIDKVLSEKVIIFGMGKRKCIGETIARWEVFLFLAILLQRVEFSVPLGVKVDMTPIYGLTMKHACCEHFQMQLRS
Procedure: NVS_ADME_hCYP1A1 is a biochemical, single-readout assay that uses extracted gene-proteins in a cell-free assay. Measurements were taken 1 hour after chemical dosing in a 96-well plate.NVS_ADME_hCYP1A1 is one of one assay component(s) measured or calculated from the NVS_ADME_hCYP1A1 assay. It is designed to make measurements of enzyme activity, a form of enzyme reporter, as detected with fluorescence intensity signals by Fluorescence technology.Data from the assay component NVS_ADME_hCYP1A1 was analyzed into 1 assay endpoint. This assay endpoint, NVS_ADME_hCYP1A1, was analyzed in the positive analysis fitting direction relative to Acetonitrile as the negative control and baseline of activity. Using a type of enzyme reporter, loss-of-signal activity can be used to understand changes in the enzymatic activity as they relate to the gene CYP1A1. Furthermore, this assay endpoint can be referred to as a primary readout, because this assay has produced multiple assay endpoints where this one serves a enzymatic activity function. To generalize the intended target to other relatable targets, this assay endpoint is annotated to the cyp intended target family, where the subfamily is xenobiotic metabolism.
Binding assays used specific radioligands (tritiated, iodinated) with non-radioactive competitive displacement ligands in agonist or antagonist protocols (as indicated) and various reference compounds and inhibitors to titrate specific binding to receptors and transporters. Most enzyme assays (CYPs, kinases, phosphatases, proteases, HDACs) used recombinant protein and specific substrates (fluorescence mostly, some colorimetric and radioactive) and inhibitors, followed by a biochemical separation of substrate and product. All assays for the biochemical HTS were initially run in duplicate at a single concentration (10 uM for CYP450 assays and 25 uM for all others). Assay-chemical combinations meeting a pre-defined threshold (e.g., 30% inhibition and other criteria defined below) were then run in singleton concentration-response format with maximum concentration of 20 uM for CYPs and 50 uM for all others. Each assay was run with positive and negative controls, and concurrent controls on every plate. The follow-up (secondary) screen tested active chemical-pairs in concentration series, as well as a few additional assays not tested in the primary screen, some selected negative inactives, and several cases re-run in the concentration series for confirmatory purposes.

[9] = biological target: human CYP19A1, CYP19A1 (gene 1588) (UniProt P11511); test: NVS_ADME_hCYP19A1: NovaScreen (NVS) CYP450-related Enzyme Activity (ADME) Assay for human CYP19A1 (AID 2283098; active means hit-call score of the fitted dose curve at least 0.9, where 1 is the maximum;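 on AC50: potency for inhibitors seen as loss of fluorescent enzyme signal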)
human CYP19A1, CYP19A1 (gene 1588), sequence (P11511 whole entry, looked up): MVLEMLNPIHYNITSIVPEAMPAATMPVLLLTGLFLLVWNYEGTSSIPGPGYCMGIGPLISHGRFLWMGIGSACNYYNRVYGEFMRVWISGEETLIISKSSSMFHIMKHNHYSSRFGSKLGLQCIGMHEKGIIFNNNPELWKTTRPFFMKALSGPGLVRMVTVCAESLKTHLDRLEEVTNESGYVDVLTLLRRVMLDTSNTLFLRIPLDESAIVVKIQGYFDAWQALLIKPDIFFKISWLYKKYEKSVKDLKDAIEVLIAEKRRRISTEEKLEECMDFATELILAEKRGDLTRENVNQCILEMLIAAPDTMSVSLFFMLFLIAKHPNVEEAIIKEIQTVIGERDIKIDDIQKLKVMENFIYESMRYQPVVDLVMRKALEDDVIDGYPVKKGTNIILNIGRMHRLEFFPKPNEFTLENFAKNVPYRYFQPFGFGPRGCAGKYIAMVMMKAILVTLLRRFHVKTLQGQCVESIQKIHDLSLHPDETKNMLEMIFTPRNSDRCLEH
How it was run: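 Biochem, cell-free; recombinant enzyme + specific substrate; fluorescence intensity at 0.5 h post-dose; 10 uM duplicate primary, conc. series for actives; acetonitrile = negative control/baseline; positive and negative controls on every plate.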

[10] = biological target: human CYP2A6, CYP2A6 (gene 1548) (UniProt P11509); test: NVS_ADME_hCYP2A6: NovaScreen (NVS) CYP450-related Enzyme Activity (ADME) Assay for human CYP2A6 (AID 2283099; active means hit-call score of the fitted dose curve at least 0.9, where 1 is the maximum)
human CYP2A6, CYP2A6 (gene 1548), sequence (P11509 whole entry, looked up): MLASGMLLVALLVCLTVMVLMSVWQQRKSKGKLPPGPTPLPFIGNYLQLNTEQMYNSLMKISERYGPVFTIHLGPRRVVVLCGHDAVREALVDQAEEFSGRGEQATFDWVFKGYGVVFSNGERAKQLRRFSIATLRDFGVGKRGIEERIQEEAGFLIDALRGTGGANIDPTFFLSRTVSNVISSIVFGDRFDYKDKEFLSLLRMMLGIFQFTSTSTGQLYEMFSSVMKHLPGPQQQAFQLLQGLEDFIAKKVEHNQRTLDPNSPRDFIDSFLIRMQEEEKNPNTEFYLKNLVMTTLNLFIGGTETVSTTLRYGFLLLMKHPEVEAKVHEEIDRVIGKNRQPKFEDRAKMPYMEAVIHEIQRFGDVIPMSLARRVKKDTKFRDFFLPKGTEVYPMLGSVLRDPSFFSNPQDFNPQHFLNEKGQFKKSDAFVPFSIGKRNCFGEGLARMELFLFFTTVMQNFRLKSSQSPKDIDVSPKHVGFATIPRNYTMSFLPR
How it was run: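 Insect-cell-expressed human CYP2A6 enzyme activity measured by fluorescence intensity 0.5 hour post-dosing. Compounds screened at 10 uM in duplicate, then hits tested singly in concentration series (max 20 uM); acetonitrile baseline.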

Measured: AC50

E-selectin (Homo sapiens), sequence (P16581 whole entry, looked up): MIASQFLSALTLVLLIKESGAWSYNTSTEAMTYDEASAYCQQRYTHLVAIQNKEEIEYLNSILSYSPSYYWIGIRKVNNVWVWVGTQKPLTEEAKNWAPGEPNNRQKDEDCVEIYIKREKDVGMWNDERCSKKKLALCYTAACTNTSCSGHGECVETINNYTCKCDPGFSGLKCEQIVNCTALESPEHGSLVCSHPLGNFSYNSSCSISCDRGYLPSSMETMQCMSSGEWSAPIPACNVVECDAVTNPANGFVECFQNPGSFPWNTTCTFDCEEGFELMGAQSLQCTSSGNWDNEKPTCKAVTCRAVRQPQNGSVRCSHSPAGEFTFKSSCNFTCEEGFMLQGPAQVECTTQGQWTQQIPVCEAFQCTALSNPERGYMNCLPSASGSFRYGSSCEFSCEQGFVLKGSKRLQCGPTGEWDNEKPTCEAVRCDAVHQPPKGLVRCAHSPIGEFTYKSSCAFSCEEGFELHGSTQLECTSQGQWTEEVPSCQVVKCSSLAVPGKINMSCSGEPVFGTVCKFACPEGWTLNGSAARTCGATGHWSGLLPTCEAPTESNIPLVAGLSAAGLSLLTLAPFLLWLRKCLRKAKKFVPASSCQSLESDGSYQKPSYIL

Cc1ccccc1O
not listed: [8] | [9] | [10]
inactive: all other assays above

CCCCCCCCOC(=O)c1ccccc1C(=O)OCCCCCCCC
active: [4] 5.6 µM
not listed: [8] | [9] | [10]
inactive: all other assays above

CC#Cc1cc(C)nc(Nc2ccccc2)n1
active: [6] 28.3 µM | [8] 0.617 µM
not listed: [9] | [10]
inactive: all other assays above

O=S(=O)(O)C(F)(F)C(F)(F)C(F)(F)C(F)(F)C(F)(F)C(F)(F)F
not listed: [8] | [10]
inactive: all other assays above

CN(C)CCO
not listed: [8] | [9] | [10]
inactive: all other assays above

CCCN(CCC)N=O
not listed: [8] | [10]
inactive: all other assays above

ClC1=C(Cl)[C@]2(Cl)[C@@H]3[C@@H](Cl)[C@H]4O[C@H]4[C@@H]3C1(Cl)C2(Cl)Cl
active: [2] 9.42 µM | [6] 14.7 µM | [7] 10.6 µM
not listed: [8] | [10]
inactive: all other assays above

C[C@]12CCC(=O)C=C1CC[C@@H]1[C@@H]2CC[C@]2(C)C(=O)CC[C@@H]12
active: [7] 20 µM | [9] 5.03 µM and 5.63 µM and 1.44 µM
not listed: [8] | [10]
inactive: all other assays above

C=CC(=O)NCNC(=O)C=C
not listed: [8] | [9] | [10]
inactive: all other assays above

Cc1cc(O)ccc1Cl
not listed: [8] | [9] | [10]
inactive: all other assays above

Cc1cccc([N+](=O)[O-])c1
not listed: [8] | [9]
inactive: all other assays above

CCCCCCCCCC[N+](C)(C)CCCCCCCCCC
active: [1] 3.45 µM | [2] 2.19 µM | [3] 3.59 µM | [4] 1.77 µM | [5] 7.36 µM | [6] 0.148 µM | [7] 5.35 µM

Cc1cc(-c2ccc(N)c(C)c2)ccc1N
active: [6] 11.8 µM
not listed: [8] | [10]
inactive: all other assays above

CCOP(=S)(OCC)SCSC(C)(C)C
active: [2] 39 µM | [4] 31.1 µM | [6] 28.8 µM
inactive: [1] | [3] | [5] | [7]

Cc1cccc(C)c1N
not listed: [8] | [9] | [10]
inactive: all other assays above

Clc1ccc(Cl)cc1
not listed: [8] | [9] | [10]
inactive: all other assays above
